The list is not random: actives were taken first. Their share in the collection is about 9.2%.
NPC1 promoter act: NPC1 promoter activation | Huh7 NPC1 promoter luciferase reporter, 24 h | Potency, µM (highest dose often 9.22 µM), actives largely listed as activators | 320,000 compounds, 2.4% hits | AID 485313; further: nearly all actives have a fitted effect of over 60% in size
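NPC1 promoter–luciferase Huh7 cells; 24 h compound; luminescence.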
SMN2 splice up: SMN2 splice variant enhancement. HEK293 SMN2-luciferase splicing reporter, luminescence, 30-36 h. Potency, µM (doses to about 46.1 µM), usual class: activators. 210,000 compounds, 2.8% hits. AID 1458; further: nearly all actives have a fitted effect of over 55% in size
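HEK293 cells carry an SMN2 minigene-luciferase reporter in which exon 7 inclusion puts luciferase in frame. Cells were seeded at 2000 cells/well, attached for 10-12 hours, then exposed to compounds for 30-36 hours at 37C before ONE-Glo luminescence.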
ELG1 DNA repair: ELG1-dependent DNA repair inhibition; AID 504467; Potency, µM (series often up to 46.1 µM), usual class: inhibitors; HEK293T ELG1-luciferase reporter, luminescence, 16 h; DNA damage induced by 5-fluorouridine; 330,000 compounds, 2.3% hits; further: nearly all actives have a fitted effect of over 55% in size
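Luminescence from the luciferase reporter, measured 30 min after ONE-Glo reagent at room temperature, was the read-out. Beforehand, 2,000 cells per well were exposed for 16 hr at 37 °C to 5-fluorouridine together with compound or vehicle.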
Rab9 prom act: activates the Rab9 promoter. AID 485297. Potency, µM (doses to about 9.22 µM), most hits filed as activators. 320,000 compounds, 2.8% hits. Huh7 Rab9 promoter-luciferase reporter, luminescence, 24 h; further: nearly all actives have a fitted effect of over 60% in size
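Luminescence from Amplite-detected luciferase (10 minutes, ambient) reports Rab9 promoter activation. Before that, stable Rab9-luciferase Huh7 cells (1500/well, reduced-serum OP-MEM I plus 10% FBS) were exposed to compound for 24 hours at 37C.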
ELG1 genotoxic: genotoxicity induction in ELG1-luciferase HEK293T cells. HEK293T ELG1-luciferase reporter, luminescence, 16 h. Potency, µM (top dose mostly 46 µM), actives largely listed as activators. 330,000 compounds, 1.3% hits; further: nearly all actives have a fitted effect of over 60% in size
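ELG1-luciferase HEK293T cells, 2,000/well; compound pinned in; 16 hr, 37 °C, 5% CO2; ONE-Glo, 30 min RT; luminescence on CCD imager.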
FLuc modulator: inhibits or activates purified firefly luciferase, miR-21 counter-screen; 360,000 compounds, 6.9% hits; Potency, µM (highest dose often 57.5 µM), most hits filed as inhibitors; P08659; AID 588342; purified FLuc, Km substrates, luminescence inhibition; further: nearly all actives have a fitted effect of over 55% in size
Target sequence (P08659 whole entry, looked up): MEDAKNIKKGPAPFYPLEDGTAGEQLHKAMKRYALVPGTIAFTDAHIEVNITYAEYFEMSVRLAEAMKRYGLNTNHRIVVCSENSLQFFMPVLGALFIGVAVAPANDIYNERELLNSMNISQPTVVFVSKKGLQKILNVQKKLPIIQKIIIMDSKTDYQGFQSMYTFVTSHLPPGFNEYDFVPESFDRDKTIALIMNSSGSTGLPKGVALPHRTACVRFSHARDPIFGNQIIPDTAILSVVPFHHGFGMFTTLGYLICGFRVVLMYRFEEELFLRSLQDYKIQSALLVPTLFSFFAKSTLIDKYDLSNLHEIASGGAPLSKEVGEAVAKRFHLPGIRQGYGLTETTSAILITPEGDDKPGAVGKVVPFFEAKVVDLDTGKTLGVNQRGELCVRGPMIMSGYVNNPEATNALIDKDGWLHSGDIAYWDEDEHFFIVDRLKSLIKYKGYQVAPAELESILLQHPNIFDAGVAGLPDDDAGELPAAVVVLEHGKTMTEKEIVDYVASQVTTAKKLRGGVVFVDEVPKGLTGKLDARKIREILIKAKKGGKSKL
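Biochemical qHTS of compounds, final roughly 60 µM downward over six points, against 10 nM purified firefly luciferase using Km concentrations of substrates (10 uM D-luciferin, 10 uM ATP) in Tris acetate pH 7.5 buffer; luminescence output.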
ELG1 FLuc counter: luciferase inhibition in cell-free luciferin readout for ELG1 hits; shares compounds with ELG1 DNA repair; cell-free firefly luciferase luminescence counter-screen, ViewLux; Potency, µM (series often up to 46.1 µM), actives largely listed as inhibitors; 350 compounds, 3% hits; AID 624247
ELG1-Luc inh: human ELG1 repair inhibition, luciferase-tagged ELG1 confirmation; Potency, µM (top dose mostly 46.1 µM), usual class: inhibitors; shares compounds with ELG1 DNA repair; 670 compounds, 68% hits; HEK293T ELG1-luciferase levels, luminescence; cells co-treated with 5-fluorouridine; AID 624248; further: nearly all actives have a fitted effect of over 55% in size
ELG1 MMS Luc: confirmation of human ELG1 repair inhibitors, MMS stimulated | shares compounds with ELG1 DNA repair | HEK293T luciferase-tagged ELG1 level, MMS stimulated | Potency, µM (series often up to 46.1 µM), usual class: inhibitors | 670 compounds, 53% hits | AID 624249; further: nearly all actives have a fitted effect of over 60% in size
ELG1 5-FU: confirmation of ELG1 repair inhibitors: viability with 5FU. shares compounds with ELG1 DNA repair. cell viability with 5-FU, ELG1-dependent repair. Potency, µM (top dose mostly 46.1 µM), most hits filed as cytotoxic. 670 tested, under 10 active. AID 624250;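 further: ELG1-luc HEK293T cells cotreated with 5-fluorouridine at 10 µM final; viability measured 16 h after compound addition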
ELG1 MMS viab: confirmation of ELG1 repair inhibitors: viability with MMS. shares compounds with ELG1 DNA repair. Cell viability with MMS, ELG1-dependent DNA repair. Potency, µM (doses to about 46.1 µM), most hits filed as cytotoxic. 670 compounds, 33% hits;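 further: ELG1-luc HEK293T cells co-treated with 10 µM MMS; viability read 16 h after compound addition; nearly all actives have a fitted effect of over 60% in size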
Cell viab unstim: unstimulated viability counter-screen for ELG1 repair hits | 900 compounds, 8% hits | shares compounds with ELG1 DNA repair | cell viability counter-screen, unstimulated, luminescence | Potency, µM (top dose mostly 45.9 µM), hits mostly cytotoxic;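 further: compound exposure lasted 16 hours before reading; nearly all actives have a fitted effect of over 55% in size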
FLuc biochem: firefly luciferase inhibition counter-screen; 350 compounds, 10% hits; Potency, µM (titrated, usually from 57.5 µM), actives largely listed as inhibitors; purified firefly luciferase, luminescence counter-screen; shares compounds with ELG1 DNA repair
A number is an active result; n = inactive; u = inconclusive; x = not tested or not shown; [ ] = another dose, or the depositor's remark. The call rests on the fitted dose curve; in most records, active means well fitted curve in the direction sought with a large enough effect; inconclusive means small, poorly fitted or top-dose-only effect, or another doubt; inactive means no such curve, though single readings can be large; an effect the other way counts as inactive or inconclusive.

SMILES	NPC1 promoter act	SMN2 splice up	ELG1 DNA repair	Rab9 prom act	ELG1 genotoxic	FLuc modulator	ELG1-Luc inh	ELG1 MMS Luc	ELG1 5-FU	ELG1 MMS viab	Cell viab unstim	others
COCC1CCCN(C(=O)c2ccc3oc(CCCc4ccccc4)nc3c2)C1 (configuration not stated)	n	x	n	n	n	u	x	x	x	x	x
O=C(Cn1c(=O)c2cccn2c2cccnc21)NCc1cccc(F)c1	x	x	x	x	x	n	x	x	x	x	x
COc1cccc(N2C(=O)C(c3ccccc3)=C(c3nc4ccccc4s3)C2NC(C)=O)c1 (configuration not stated)	n	n	2.3µM	n	n	n	3.2µM	n	u	n	n	ELG1 FLuc counter=n;FLuc biochem=n
O=C1NC(=O)C(c2ccccc2[N+](=O)[O-])=C1Nc1ccc(O)c(Cl)c1	n	n	u	n	n	n	x	x	x	x	x
O=c1c2c(nc3c(-c4ccccc4)c[nH]n13)CCC2	n	n	n	n	n	u	x	x	x	x	x
Cc1ccc(NC(=O)CN2C(=O)S/C(=C\c3cc(Cl)c(OCC(=O)O)c(Cl)c3)C2=O)cc1	n	x	n	n	n	n	x	x	x	x	x
Cc1ccc(S(=O)(=O)NCCc2nnc3ccc(SCC(=O)Nc4nc5ccccc5s4)nn23)cc1	n	n	n	n	n	n	n	n	n	n	n	ELG1 FLuc counter=u;FLuc biochem=n
COc1ccc(N2CCCn3c2nc2c3c(=O)n(CCc3ccccc3)c(=O)n2C)cc1	n	n	4.1µM	n	n	n	18µM	16µM	u	n	n
COc1ccc(S(=O)(=O)NCCC(=O)N2CCCC2)cc1N(C)S(C)(=O)=O	n	x	n	n	n	n	x	x	x	x	x
O=C(Nc1ccc(Cc2ccc(NC(=O)C3CC3)cc2)cc1)C1CC1	n	n	n	n	n	n	x	x	x	x	x
Cc1cccc(-n2c(N)c(-c3nc4ccccc4n3C)c3nc4ccccc4nc32)c1	n	n	1.8µM	n	n	n	2.2µM	n	u	n	u
CC(C)(C)c1ccc(C(=O)NNc2ncccc2-n2cccc2)cc1	n	x	3.3µM	n	n	n	n	n	n	n	n
CC(=O)Oc1ccc2c(C)c(CC(=O)N3CCN(C(=O)C4COc5ccccc5O4)CC3)c(=O)oc2c1C (configuration not stated)	n	x	u	n	n	n	2.5µM	u	u	u	u	ELG1 FLuc counter=n;FLuc biochem=n
COc1ccc(-c2ccnc(-c3ccc(O)cc3)n2)cc1	n	n	u	n	u	u	x	x	x	x	x
CC1(C)Cc2c(c(N3CCOCC3)nc3sc4c(NCc5ccco5)nnnc4c23)CS1	n	u	4.11µM	n	n	n	4.45µM	n	u	u	n	ELG1 FLuc counter=n;FLuc biochem=n
CC(=O)c1ccc(NC(=O)COC(=O)c2ccc(F)cc2F)cc1	n	x	n	n	n	u	x	x	x	x	x
CCC(CC)C(=O)Nc1cccc(C(=O)Nc2nccs2)c1	n	n	u	n	n	n	x	x	x	x	x
CC(OC(=O)CCN=C1NS(=O)(=O)c2ccccc21)C(=O)Nc1ccc(S(N)(=O)=O)cc1 (configuration not stated)	n	x	n	n	n	n	x	x	x	x	x
Cc1cccc2cc(CN(CCN3CCOCC3)C(=O)Nc3ccccc3F)c(=O)[nH]c12	n	n	3.3µM	n	n	n	4µM	n	u	n	n
c1nc(CCO[C@H]2CCCCO2)cc2cc3c(cc12)OCO3	x	x	u	x	u	x	x	x	x	x	n	ELG1 FLuc counter=n;FLuc biochem=0.65µM
COCc1ccc(C(=O)N2CCCC(Nc3ccc4c(c3)OCCO4)C2)o1 (configuration not stated)	n	x	n	n	n	u	x	x	x	x	x
COc1ccc(S(=O)(=O)N2CCC(C(=O)Nc3cc(C(F)(F)F)ccc3Cl)CC2)cc1	x	n	x	x	x	n	x	x	x	x	x
COc1ccc(C2=Nn3c(nnc3-c3ccncc3)SC2)cc1OC	n	10µM	u	n	n	n	7.9µM	n	u	n	n	ELG1 FLuc counter=n;FLuc biochem=n
COc1cccc(-c2nc3c(c(SCC(=O)N4CCOCC4)n2)Cc2c(CO)cnc(C)c2O3)c1	n	x	4.6µM	n	n	n	3.2µM	14µM	u	u	u	ELG1 FLuc counter=n;FLuc biochem=n
CC(C)(C)OC(=O)NCCCCCNC(=O)c1ncn(Cc2ccccc2)c1C(=O)NCCCCCNC(=O)OC(C)(C)C	x	x	4.1µM	x	n	x	7.1µM	n	u	u	n
SMILES	NPC1 promoter act	SMN2 splice up	ELG1 DNA repair	Rab9 prom act	ELG1 genotoxic	FLuc modulator	ELG1-Luc inh	ELG1 MMS Luc	ELG1 5-FU	ELG1 MMS viab	Cell viab unstim	others
CCN(CC)C(=O)c1sc(NC(=O)c2cccnc2)c(C(=O)OC)c1C	n	n	2.6µM	n	n	n	3.1µM	n	u	n	u
CSc1nc(N)nc2c1ncn2CC(=O)N1CCN(Cc2c(C)cc(C)cc2C)CC1	x	x	2.31µM	x	n	x	u	0.705µM	n	1.25µM	u
CCOCCn1ccc2c(OCC(=O)Nc3cc(OC)ccc3OC)cccc2c1=O	n	x	4.1µM	n	n	n	11µM	16µM	u	u	u
O=C(Nc1ccc(NC(=O)c2ccccc2Br)cc1)c1ccccc1	n	x	u	n	u	n	x	x	x	x	x
CC(=O)c1ccc(N2CCN(C(=O)CS(=O)(=O)c3cccc4nsnc34)CC2)cc1	x	x	x	x	x	n	x	x	x	x	x
O=C(Nc1ccc(N2CCN(C(=O)c3ccco3)CC2)cc1)c1ccc([N+](=O)[O-])cc1Cl	n	x	4.6µM	n	n	n	6.3µM	7.1µM	u	u	u
CCOC(=O)C(Cc1ccccc1)NC(=O)CCc1nnc2ccc(N3CCCC3)nn12 (configuration not stated)	n	x	n	n	n	n	x	x	x	x	x

Source: PubChem BioAssay
